Assay results from PubChem BioAssay AID1159580 (chemical genetic matrix, 2015).
Where “and” joins values, the source holds several entries; their conditions need not be identical. Identical values can stand only once. The whole screen tested about 5,500 compounds, of which about 2,000 (36%) were called active. Another 18% or so got no clear call; they are omitted. Cut-off read from the data, not from the text of the source: active = normalized growth mostly below about 0.91 (no sharp cut-off); inconclusive = no clear call, values can overlap the other calls; inactive = mostly above about 0.92. The list shows a part of the results.

Assay: chemical genetic growth profiling, strain panel (AID 1159580);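 note: tested at 20 µM; growth read once vehicle control cultures reached saturation at 30 °C; 1 = growth at the plate median or of vehicle wells; lower values mean less growth of the strain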
Conditions: growth OD

Measured: normalized growth

OCCN1CCN(CCCN2c3ccccc3Sc3ccc(Cl)cc32)CC1
inactive: S. cerevisiae deletion strains, locus YJR075W, strain HOC1, stronger effect = lower value 1 | S. cerevisiae deletion strains, locus YKL009W, strain mrt4, stronger effect = lower value 0.982 | S. cerevisiae deletion strains, locus YKL068W, stronger effect = lower value 0.999 | S. cerevisiae deletion strains, locus YKL085W, strain MDH1 (second series), stronger effect = lower value 1 | S. cerevisiae deletion strains, locus YKL085W, strain MDH1, stronger effect = lower value 1 | S. cerevisiae deletion strains, locus YKL160W, strain elf1, stronger effect = lower value 0.996 | S. cerevisiae deletion strains, locus YKL190W, strain CNB1, stronger effect = lower value 1.01 | S. cerevisiae deletion strains, locus YKR001C, strain vps1, stronger effect = lower value 1.03 | S. cerevisiae deletion strains, locus YKR026C, strain gcn3, stronger effect = lower value 1 | S. cerevisiae deletion strains, locus YKR091W, strain srl3, stronger effect = lower value 1 | S. cerevisiae deletion strains, locus YLL001W, strain dnm1, stronger effect = lower value 1.01 | S. cerevisiae deletion strains, locus YLL026W, stronger effect = lower value 0.999 | S. cerevisiae deletion strains, locus YLL041C, strain sdh2, stronger effect = lower value 1 | S. cerevisiae deletion strains, locus YLR027C, strain aat2, stronger effect = lower value 1 | S. cerevisiae deletion strains, locus YLR039C, strain RIC1, stronger effect = lower value 1.24 | S. cerevisiae deletion strains, locus YLR058C, strain SHM2, stronger effect = lower value 1.01 | S. cerevisiae deletion strains, locus YLR102C, strain apc9, stronger effect = lower value 0.991 | S. cerevisiae deletion strains, locus YLR113W, strain HOG1, stronger effect = lower value 0.98 | S. cerevisiae deletion strains, locus YLR221C, strain rsa3, stronger effect = lower value 1 | S. cerevisiae deletion strains, locus YLR258W, strain gsy2, stronger effect = lower value 1 | S. cerevisiae deletion strains, locus YLR262C, strain YPT6 (second series), stronger effect = lower value 1.06 | S. cerevisiae deletion strains, locus YLR262C, strain YPT6, stronger effect = lower value 1.32 | S. cerevisiae deletion strains, locus YLR268W, strain sec22, stronger effect = lower value 0.935 | S. cerevisiae deletion strains, locus YLR320W, strain mms22, stronger effect = lower value 0.964 | S. cerevisiae deletion strains, locus YLR330W, strain CHS5, stronger effect = lower value 1.01 | S. cerevisiae deletion strains, locus YLR342W, strain FKS1 (second series), stronger effect = lower value 0.958 | S. cerevisiae deletion strains, locus YLR342W, strain FKS1, stronger effect = lower value 0.994 | S. cerevisiae deletion strains, locus YLR357W, strain rsc2, stronger effect = lower value 0.983 | S. cerevisiae deletion strains, locus YLR370C, strain arc18, stronger effect = lower value 1 | S. cerevisiae deletion strains, locus YLR371W, strain rom2, stronger effect = lower value 0.992 | S. cerevisiae deletion strains, locus YLR384C, strain iki3, stronger effect = lower value 1 | S. cerevisiae deletion strains, locus YLR418C, strain cdc73, stronger effect = lower value 0.894 | S. cerevisiae deletion strains, locus YML016C, strain PPZ1, stronger effect = lower value 1.02 | S. cerevisiae deletion strains, locus YML032C, strain rad52, stronger effect = lower value 0.961 | S. cerevisiae deletion strains, locus YML120C, strain ndi1, stronger effect = lower value 1 | S. cerevisiae deletion strains, locus YML124C, strain tub3, stronger effect = lower value 0.991 | S. cerevisiae deletion strains, locus YMR058W, strain fet3, stronger effect = lower value 0.995 | S. cerevisiae deletion strains, locus YMR078C, strain ctf18, stronger effect = lower value 0.986 | S. cerevisiae deletion strains, locus YMR125W, strain sto1, stronger effect = lower value 1.01 | S. cerevisiae deletion strains, locus YMR129W, stronger effect = lower value 1 | S. cerevisiae deletion strains, locus YMR205C, strain PFK2, stronger effect = lower value 0.977 | S. cerevisiae deletion strains, locus YMR223W, strain ubp8, stronger effect = lower value 0.984 | S. cerevisiae deletion strains, locus YMR231W, strain pep5, stronger effect = lower value 1 | S. cerevisiae deletion strains, locus YMR263W, strain SAP30, stronger effect = lower value 1 | S. cerevisiae deletion strains, locus YMR307W, strain GAS1, stronger effect = lower value 1.1 | S. cerevisiae deletion strains, locus YNL067W, strain RPL9B, stronger effect = lower value 0.989 | S. cerevisiae deletion strains, locus YNL071W, strain lat1, stronger effect = lower value 1.01 | S. cerevisiae deletion strains, locus YNL128W, strain TEP1, stronger effect = lower value 1 | S. cerevisiae deletion strains, locus YNL153C, strain GIM3, stronger effect = lower value 0.983 and 0.891 | S. cerevisiae deletion strains, locus YNL175C, strain NOP13, stronger effect = lower value 1.03 | S. cerevisiae deletion strains, locus YNL183C, strain NPR1, stronger effect = lower value 0.947 | S. cerevisiae deletion strains, locus YNL197C, strain WHI3, stronger effect = lower value 1.02 | S. cerevisiae deletion strains, locus YNL209W, strain ssb2, stronger effect = lower value 0.997 | S. cerevisiae deletion strains, locus YNL224C, strain SQS1, stronger effect = lower value 1.02 | S. cerevisiae deletion strains, locus YNL233W, strain BNI4, stronger effect = lower value 0.986 | S. cerevisiae deletion strains, locus YNL248C, strain rpa49, stronger effect = lower value 0.998 | S. cerevisiae deletion strains, locus YNL250W, strain rad50, stronger effect = lower value 0.985 | S. cerevisiae deletion strains, locus YNL271C, strain bni1, stronger effect = lower value 0.996 | S. cerevisiae deletion strains, locus YNL298W, strain CLA4, stronger effect = lower value 0.976 | S. cerevisiae deletion strains, locus YNL307C, strain MCK1, stronger effect = lower value 0.973 | S. cerevisiae deletion strains, locus YNL322C, strain KRE1 (second series), stronger effect = lower value 1 | S. cerevisiae deletion strains, locus YNL322C, strain KRE1, stronger effect = lower value 1.01 | S. cerevisiae deletion strains, locus YNR049C, strain mso1, stronger effect = lower value 1.01 | S. cerevisiae deletion strains, locus YNR052C, strain pop2, stronger effect = lower value 1 | S. cerevisiae deletion strains, locus YOL006C, strain TOP1, stronger effect = lower value 1.01 | S. cerevisiae deletion strains, locus YOL012C, strain htz1 0.889 | S. cerevisiae deletion strains, locus YOL147C, strain pex11, stronger effect = lower value 0.992 | S. cerevisiae deletion strains, locus YOR001W, strain rrp6, stronger effect = lower value 0.976 | S. cerevisiae deletion strains, locus YOR061W, strain CKA2, stronger effect = lower value 1.02 | S. cerevisiae deletion strains, locus YOR069W, strain VPS5, stronger effect = lower value 1.01 | S. cerevisiae deletion strains, locus YOR070C, strain gyp1, stronger effect = lower value 0.994 | S. cerevisiae deletion strains, locus YOR080W, strain dia2, stronger effect = lower value 1 | S. cerevisiae deletion strains, locus YOR083W, strain WHI5 (second series), stronger effect = lower value 0.973 | S. cerevisiae deletion strains, locus YOR083W, strain WHI5, stronger effect = lower value 0.991 | S. cerevisiae deletion strains, locus YOR106W, strain vam3, stronger effect = lower value 0.962 | S. cerevisiae deletion strains, locus YOR136W, strain idh2, stronger effect = lower value 0.998 | S. cerevisiae deletion strains, locus YOR144C, strain elg1, stronger effect = lower value 1 | S. cerevisiae deletion strains, locus YOR184W, strain ser1, stronger effect = lower value 0.985 | S. cerevisiae deletion strains, locus YOR231W, strain MKK1, stronger effect = lower value 0.997 | S. cerevisiae deletion strains, locus YOR265W, strain rbl2, stronger effect = lower value 0.998 | S. cerevisiae deletion strains, locus YOR270C, strain vph1, stronger effect = lower value 1.04 | S. cerevisiae deletion strains, locus YOR290C, strain snf2, stronger effect = lower value 0.968 | S. cerevisiae deletion strains, locus YOR316C, strain cot1, stronger effect = lower value 0.994 | S. cerevisiae deletion strains, locus YPL051W, strain arl3, stronger effect = lower value 0.975 | S. cerevisiae deletion strains, locus YPL055C, strain LGE1, stronger effect = lower value 0.99 | S. cerevisiae deletion strains, locus YPL078C, strain atp4, stronger effect = lower value 1 | S. cerevisiae deletion strains, locus YPL106C, strain sse1, stronger effect = lower value 1.03 | S. cerevisiae deletion strains, locus YPL240C, strain hsp82, stronger effect = lower value 0.995 | S. cerevisiae deletion strains, locus YPL241C, strain CIN2, stronger effect = lower value 1.02 | S. cerevisiae deletion strains, locus YPL256C, strain CLN2, stronger effect = lower value 1.01 | S. cerevisiae deletion strains, locus YPR119W, strain clb2, stronger effect = lower value 0.991 | S. cerevisiae deletion strains, locus YPR141C, strain kar3, stronger effect = lower value 0.996 | S. cerevisiae deletion strains, locus YPR163C, strain tif3, stronger effect = lower value 0.987 | S. cerevisiae deletion strains, locus YPR167C, strain met16, stronger effect = lower value 1 | S. cerevisiae deletion strains, strain wtn01, stronger effect = lower value 0.951 | S. cerevisiae strains, strain wild type, stronger effect = lower value 1.01
